Columns and labels:
Assay in all cases: DAPPL (digital affinity profiling via proximity ligation, sequencing); 10 mM Tris-HCl pH 7.5, 50 mM NaCl, 1 mM DTT, 4% glycerol, room temperature, 30 min; GST-TFs on glutathione beads, 16-mer random dsDNA library, 0.1% formaldehyde crosslink after washing; high values mean tight binding
FEV = molecular target: T1, FEV (Homo sapiens, UniProt Q99581 1-238); details: protein: recombinant; tags: N-terminal GST; dsDNA, one strand shown
T1 sequence: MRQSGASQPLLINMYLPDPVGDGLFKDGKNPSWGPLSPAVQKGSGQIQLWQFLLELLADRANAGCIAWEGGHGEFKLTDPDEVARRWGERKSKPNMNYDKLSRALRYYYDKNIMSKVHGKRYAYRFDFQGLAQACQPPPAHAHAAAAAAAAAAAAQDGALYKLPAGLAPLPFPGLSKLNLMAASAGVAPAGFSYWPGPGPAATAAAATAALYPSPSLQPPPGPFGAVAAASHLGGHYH
Procedure, shortened: (§1)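 Binding signal is each hexamer's read frequency for a factor divided by its frequency in the tag-only sample. The factors were GST-fused human transcription factors from yeast, captured on glutathione beads, DNA-barcoded and pooled with that sample. Pools were incubated with 200 nmole of a random double-stranded 16-mer DNA library in Tris/NaCl/DTT/glycerol buffer at room temperature for 30 min, then washed, crosslinked with 0.1% formaldehyde, proximity-ligated with BsaI/T4 ligase (1 h, 37 °C), PCR-amplified and sequenced on an Illumina NextSeq500.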

ETV5 = ETV5 (Homo sapiens, UniProt P41161 1-510); details: protein: recombinant; tags: N-terminal GST; dsDNA, one strand shown
Sequence of ETV5 (P41161 whole entry): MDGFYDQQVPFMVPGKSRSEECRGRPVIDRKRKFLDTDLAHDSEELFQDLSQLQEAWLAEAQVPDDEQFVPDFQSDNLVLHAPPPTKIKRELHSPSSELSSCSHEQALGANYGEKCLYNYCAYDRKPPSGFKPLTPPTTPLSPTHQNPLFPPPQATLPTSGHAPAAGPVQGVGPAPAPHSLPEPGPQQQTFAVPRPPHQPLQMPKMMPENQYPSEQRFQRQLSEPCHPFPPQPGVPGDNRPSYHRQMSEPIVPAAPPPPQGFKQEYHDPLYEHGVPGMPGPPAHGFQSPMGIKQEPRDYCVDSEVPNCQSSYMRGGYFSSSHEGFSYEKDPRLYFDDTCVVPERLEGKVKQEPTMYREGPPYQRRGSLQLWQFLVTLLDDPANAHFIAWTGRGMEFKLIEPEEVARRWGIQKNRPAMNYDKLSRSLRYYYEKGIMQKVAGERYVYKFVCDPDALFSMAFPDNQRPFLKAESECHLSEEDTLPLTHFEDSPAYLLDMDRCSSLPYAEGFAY
Procedure, shortened: as §1

HSF1 = HSF1 (Homo sapiens, UniProt Q00613 1-529); details: protein: recombinant; tags: N-terminal GST; chain copies: 3; dsDNA, one strand shown
Sequence of HSF1 (Q00613 whole entry): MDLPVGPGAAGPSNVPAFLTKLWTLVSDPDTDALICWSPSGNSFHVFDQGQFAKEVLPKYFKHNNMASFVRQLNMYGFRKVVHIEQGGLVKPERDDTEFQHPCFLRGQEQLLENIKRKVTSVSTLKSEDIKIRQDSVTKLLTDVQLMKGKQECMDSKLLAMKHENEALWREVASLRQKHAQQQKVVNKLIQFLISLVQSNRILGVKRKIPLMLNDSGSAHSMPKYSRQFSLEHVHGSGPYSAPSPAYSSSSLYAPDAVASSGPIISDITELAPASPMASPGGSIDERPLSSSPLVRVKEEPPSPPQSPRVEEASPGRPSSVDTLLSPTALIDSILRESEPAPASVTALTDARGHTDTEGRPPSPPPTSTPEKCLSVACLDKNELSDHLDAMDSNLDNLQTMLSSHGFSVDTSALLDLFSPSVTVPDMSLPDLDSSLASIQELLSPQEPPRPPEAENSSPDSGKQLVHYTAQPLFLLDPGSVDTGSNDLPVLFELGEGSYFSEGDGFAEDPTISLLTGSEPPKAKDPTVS
Procedure, shortened: as §1

SPIC = molecular target: T2, SPIC (Homo sapiens, UniProt Q8N5J4 1-248); details: protein: recombinant; tags: N-terminal GST; dsDNA, one strand shown
T2 sequence: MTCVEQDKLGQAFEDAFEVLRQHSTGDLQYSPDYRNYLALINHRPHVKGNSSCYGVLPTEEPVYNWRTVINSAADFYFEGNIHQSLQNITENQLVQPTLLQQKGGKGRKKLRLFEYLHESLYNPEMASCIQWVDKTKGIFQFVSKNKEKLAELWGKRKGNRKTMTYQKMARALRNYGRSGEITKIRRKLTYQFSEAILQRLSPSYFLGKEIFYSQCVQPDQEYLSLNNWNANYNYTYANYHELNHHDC
Procedure, shortened: as §1

ELF4 = ELF4 (Homo sapiens, UniProt Q99607 1-663); details: protein: recombinant; tags: N-terminal GST; dsDNA, one strand shown
Sequence of ELF4 (Q99607 whole entry): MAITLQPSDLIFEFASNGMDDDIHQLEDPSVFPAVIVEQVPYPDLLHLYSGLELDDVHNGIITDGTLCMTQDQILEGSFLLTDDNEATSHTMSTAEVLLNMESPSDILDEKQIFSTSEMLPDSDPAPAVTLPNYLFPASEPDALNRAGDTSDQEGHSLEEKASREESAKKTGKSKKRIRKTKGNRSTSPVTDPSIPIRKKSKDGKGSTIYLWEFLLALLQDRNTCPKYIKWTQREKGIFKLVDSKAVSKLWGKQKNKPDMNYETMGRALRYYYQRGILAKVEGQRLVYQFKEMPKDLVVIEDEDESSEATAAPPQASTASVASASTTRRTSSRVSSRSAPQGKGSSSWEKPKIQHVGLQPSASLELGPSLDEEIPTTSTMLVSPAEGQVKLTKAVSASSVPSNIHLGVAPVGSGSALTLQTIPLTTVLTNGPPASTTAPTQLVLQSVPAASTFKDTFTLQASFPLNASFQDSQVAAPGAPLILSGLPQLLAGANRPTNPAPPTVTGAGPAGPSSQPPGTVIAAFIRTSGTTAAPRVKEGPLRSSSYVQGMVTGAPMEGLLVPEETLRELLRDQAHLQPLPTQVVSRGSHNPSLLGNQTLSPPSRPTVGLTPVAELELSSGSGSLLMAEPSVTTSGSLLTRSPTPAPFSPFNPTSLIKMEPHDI
Procedure, shortened: as §1

ELK4 = molecular target: T3, ELK4 (Homo sapiens, UniProt P28324-2 1-405); details: protein: recombinant; tags: N-terminal GST; dsDNA, one strand shown
T3 sequence: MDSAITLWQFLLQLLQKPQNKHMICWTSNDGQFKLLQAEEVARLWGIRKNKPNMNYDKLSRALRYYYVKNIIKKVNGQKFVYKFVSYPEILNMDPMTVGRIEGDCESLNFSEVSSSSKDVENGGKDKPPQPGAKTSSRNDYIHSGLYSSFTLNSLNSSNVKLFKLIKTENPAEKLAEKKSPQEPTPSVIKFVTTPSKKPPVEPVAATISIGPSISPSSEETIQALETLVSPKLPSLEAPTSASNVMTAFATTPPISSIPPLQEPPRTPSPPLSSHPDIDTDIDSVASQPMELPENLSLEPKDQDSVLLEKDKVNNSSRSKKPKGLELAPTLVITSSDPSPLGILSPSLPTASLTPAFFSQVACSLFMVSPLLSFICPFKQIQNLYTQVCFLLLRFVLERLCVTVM
Procedure, shortened: as §1

ETV2 = molecular target: T4, ETV2 (Homo sapiens, UniProt O00321 1-342); details: protein: recombinant; tags: N-terminal GST; dsDNA, one strand shown
T4 sequence: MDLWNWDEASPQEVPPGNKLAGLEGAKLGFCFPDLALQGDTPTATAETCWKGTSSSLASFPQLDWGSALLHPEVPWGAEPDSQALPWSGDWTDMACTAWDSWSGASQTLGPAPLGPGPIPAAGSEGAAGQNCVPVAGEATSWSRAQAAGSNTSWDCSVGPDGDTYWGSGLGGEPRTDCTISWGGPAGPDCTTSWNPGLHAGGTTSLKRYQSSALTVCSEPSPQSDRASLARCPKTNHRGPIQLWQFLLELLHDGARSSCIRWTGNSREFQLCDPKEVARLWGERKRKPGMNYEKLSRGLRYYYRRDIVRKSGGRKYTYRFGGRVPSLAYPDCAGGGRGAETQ
Procedure, shortened: as §1

ELF3 = molecular target: T5, ELF3 (Homo sapiens, UniProt P78545 1-371); details: protein: recombinant; tags: N-terminal GST; dsDNA, one strand shown
T5 sequence: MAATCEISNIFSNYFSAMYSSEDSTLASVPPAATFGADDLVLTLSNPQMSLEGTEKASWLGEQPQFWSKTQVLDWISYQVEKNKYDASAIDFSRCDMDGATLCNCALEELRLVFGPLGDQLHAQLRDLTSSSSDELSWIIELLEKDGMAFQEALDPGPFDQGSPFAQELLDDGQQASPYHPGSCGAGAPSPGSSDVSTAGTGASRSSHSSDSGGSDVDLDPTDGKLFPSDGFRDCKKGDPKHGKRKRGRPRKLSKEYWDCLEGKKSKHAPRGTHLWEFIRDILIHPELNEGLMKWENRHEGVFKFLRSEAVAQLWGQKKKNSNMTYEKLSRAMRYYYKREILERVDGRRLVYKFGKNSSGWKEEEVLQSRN
Procedure, shortened: as §1

CRX = CRX (Homo sapiens, UniProt O43186 1-299); details: protein: recombinant; tags: N-terminal GST; dsDNA, one strand shown
Sequence of CRX (O43186 whole entry): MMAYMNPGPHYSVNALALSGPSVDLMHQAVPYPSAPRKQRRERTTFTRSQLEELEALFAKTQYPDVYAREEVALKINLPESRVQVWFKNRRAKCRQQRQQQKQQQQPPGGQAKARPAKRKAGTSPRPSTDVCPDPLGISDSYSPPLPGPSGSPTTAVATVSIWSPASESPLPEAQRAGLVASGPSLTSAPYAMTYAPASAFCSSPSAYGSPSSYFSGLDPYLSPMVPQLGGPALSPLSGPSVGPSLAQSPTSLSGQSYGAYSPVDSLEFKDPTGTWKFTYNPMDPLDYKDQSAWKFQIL
Procedure, shortened: as §1

ETV1 = ETV1 (Homo sapiens, UniProt P50549 1-477); details: protein: recombinant; tags: N-terminal GST; dsDNA, one strand shown
Sequence of ETV1 (P50549 whole entry): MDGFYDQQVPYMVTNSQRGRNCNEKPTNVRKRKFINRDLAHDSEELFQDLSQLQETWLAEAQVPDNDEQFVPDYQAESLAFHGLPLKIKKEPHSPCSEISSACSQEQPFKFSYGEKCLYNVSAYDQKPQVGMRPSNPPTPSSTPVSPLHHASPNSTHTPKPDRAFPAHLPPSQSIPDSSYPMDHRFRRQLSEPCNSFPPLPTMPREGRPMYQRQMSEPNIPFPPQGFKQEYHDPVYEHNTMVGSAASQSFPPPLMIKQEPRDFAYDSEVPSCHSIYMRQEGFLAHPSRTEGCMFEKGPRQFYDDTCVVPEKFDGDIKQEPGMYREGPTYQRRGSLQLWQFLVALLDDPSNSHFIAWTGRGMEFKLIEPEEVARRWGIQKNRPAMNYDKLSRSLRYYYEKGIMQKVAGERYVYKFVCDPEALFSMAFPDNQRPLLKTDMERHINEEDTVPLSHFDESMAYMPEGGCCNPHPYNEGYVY
Procedure, shortened: as §1

ERF = molecular target: T6, ERF (Homo sapiens, UniProt P50548 1-548); details: protein: recombinant; tags: N-terminal GST; dsDNA, one strand shown
T6 sequence: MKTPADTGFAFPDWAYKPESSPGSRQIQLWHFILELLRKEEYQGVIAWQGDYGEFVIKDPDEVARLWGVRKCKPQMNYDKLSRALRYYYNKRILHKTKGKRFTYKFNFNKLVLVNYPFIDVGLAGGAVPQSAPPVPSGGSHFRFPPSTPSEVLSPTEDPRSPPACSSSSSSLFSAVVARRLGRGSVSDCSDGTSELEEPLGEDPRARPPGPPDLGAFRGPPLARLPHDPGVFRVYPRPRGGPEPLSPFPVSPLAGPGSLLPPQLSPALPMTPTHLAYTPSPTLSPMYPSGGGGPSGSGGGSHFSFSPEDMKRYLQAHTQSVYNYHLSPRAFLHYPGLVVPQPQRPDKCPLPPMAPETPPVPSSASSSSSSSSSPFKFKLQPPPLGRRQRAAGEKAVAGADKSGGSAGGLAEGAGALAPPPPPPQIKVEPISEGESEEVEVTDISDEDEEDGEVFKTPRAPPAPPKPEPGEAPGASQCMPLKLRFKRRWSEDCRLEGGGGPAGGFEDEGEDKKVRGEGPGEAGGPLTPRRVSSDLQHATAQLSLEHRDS
Procedure, shortened: as §1

ETV3L = molecular target: T7, ETV3L (Homo sapiens, UniProt Q6ZN32 1-361); details: protein: recombinant; tags: N-terminal GST; dsDNA, one strand shown
T7 sequence: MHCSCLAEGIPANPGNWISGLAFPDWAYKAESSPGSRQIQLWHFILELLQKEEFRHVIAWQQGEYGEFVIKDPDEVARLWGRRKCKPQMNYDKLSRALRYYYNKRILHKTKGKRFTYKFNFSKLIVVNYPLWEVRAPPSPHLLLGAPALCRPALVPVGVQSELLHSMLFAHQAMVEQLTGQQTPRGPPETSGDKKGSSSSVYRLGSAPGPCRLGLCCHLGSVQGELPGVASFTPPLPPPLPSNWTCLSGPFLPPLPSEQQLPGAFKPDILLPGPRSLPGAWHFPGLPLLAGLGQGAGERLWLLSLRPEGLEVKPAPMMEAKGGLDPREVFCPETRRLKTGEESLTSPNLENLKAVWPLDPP
Procedure, shortened: as §1

ETS2 = molecular target: T8, ETS2 (Homo sapiens, UniProt P15036 1-469); details: protein: recombinant; tags: N-terminal GST; dsDNA, one strand shown
T8 sequence: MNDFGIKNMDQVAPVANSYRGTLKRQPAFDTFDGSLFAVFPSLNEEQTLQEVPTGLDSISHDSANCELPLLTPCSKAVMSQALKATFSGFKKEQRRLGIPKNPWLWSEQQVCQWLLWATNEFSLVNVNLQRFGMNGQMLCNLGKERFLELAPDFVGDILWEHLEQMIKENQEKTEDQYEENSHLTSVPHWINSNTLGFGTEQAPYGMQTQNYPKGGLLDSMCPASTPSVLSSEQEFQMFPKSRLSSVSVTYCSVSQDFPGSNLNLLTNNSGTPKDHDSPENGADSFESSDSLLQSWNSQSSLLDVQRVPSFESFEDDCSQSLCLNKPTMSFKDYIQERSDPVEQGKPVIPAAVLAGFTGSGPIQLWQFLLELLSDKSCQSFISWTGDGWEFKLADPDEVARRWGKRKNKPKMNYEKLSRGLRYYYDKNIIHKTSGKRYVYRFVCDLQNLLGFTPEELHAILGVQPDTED
Procedure, shortened: as §1

SPDEF = molecular target: T9, SPDEF (Homo sapiens, UniProt O95238 1-335); details: protein: recombinant; tags: N-terminal GST; dsDNA, one strand shown
T9 sequence: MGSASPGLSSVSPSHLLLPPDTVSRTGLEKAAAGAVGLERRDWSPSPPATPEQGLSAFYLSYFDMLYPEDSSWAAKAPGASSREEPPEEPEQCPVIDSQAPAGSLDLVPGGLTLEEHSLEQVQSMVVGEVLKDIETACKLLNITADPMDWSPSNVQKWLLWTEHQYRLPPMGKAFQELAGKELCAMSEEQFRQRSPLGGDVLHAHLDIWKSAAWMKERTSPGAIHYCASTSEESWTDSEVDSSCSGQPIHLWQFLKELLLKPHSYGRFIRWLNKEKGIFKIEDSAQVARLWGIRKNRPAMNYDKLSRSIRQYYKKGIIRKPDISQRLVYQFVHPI
Procedure, shortened: as §1

ETV7 = molecular target: T10, ETV7 (Homo sapiens, UniProt Q9Y603 1-341); details: protein: recombinant; tags: N-terminal GST; dsDNA, one strand shown
T10 sequence: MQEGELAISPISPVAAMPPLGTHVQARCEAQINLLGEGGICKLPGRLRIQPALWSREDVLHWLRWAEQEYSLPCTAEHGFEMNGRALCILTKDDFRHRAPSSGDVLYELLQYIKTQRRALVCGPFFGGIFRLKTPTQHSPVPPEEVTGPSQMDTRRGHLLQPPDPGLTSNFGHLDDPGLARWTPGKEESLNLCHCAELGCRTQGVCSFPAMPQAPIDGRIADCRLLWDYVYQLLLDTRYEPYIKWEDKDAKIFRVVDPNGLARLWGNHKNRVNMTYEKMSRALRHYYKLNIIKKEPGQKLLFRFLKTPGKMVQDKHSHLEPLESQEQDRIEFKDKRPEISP
Procedure, shortened: as §1

ELF5 = molecular target: T11, ELF5 (Homo sapiens, UniProt Q9UKW6-2 1-255); details: protein: recombinant; tags: N-terminal GST; dsDNA, one strand shown
T11 sequence: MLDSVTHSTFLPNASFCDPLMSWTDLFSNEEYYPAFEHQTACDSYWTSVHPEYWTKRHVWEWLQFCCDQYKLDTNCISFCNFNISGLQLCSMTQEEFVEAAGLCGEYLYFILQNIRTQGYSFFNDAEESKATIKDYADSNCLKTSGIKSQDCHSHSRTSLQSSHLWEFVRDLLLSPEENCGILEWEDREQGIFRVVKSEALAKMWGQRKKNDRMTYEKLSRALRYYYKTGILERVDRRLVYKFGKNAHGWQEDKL
Procedure, shortened: as §1

ETV3 = molecular target: T12, ETV3 (Homo sapiens, UniProt P41162-2 1-143); details: protein: recombinant; tags: N-terminal GST; dsDNA, one strand shown
T12 sequence: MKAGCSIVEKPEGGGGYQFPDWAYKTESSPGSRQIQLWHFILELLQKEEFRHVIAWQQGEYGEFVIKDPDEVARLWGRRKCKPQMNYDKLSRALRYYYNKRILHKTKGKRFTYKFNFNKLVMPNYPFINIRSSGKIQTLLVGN
Procedure, shortened: as §1

ETV6 = ETV6 (Homo sapiens, UniProt P41212 1-452); details: protein: recombinant; tags: N-terminal GST; dsDNA, one strand shown
Sequence of ETV6 (P41212 whole entry): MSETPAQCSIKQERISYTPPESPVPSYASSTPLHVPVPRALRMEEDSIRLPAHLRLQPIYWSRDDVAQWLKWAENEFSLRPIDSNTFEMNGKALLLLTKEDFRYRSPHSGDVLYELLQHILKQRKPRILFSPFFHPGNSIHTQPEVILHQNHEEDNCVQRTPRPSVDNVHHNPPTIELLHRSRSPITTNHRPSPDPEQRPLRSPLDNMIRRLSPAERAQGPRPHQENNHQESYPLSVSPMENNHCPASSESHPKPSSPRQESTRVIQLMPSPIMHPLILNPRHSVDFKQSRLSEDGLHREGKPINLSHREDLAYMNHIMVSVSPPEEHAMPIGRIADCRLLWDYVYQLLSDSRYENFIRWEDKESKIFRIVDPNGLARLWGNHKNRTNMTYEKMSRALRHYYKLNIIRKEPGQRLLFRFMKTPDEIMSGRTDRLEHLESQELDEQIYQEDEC
Procedure, shortened: as §1

TCCCTC
binding signal (FEV): 1.56 fold enrichment (6-mer frequency, TF over GST control) | binding signal (ETV5): 1.43 fold enrichment (6-mer frequency, TF over GST control) | binding signal (HSF1): 1.38 fold enrichment (6-mer frequency, TF over GST control) | binding signal (SPIC): 1.35 fold enrichment (6-mer frequency, TF over GST control) | binding signal (ELF4): 1.7 fold enrichment (6-mer frequency, TF over GST control) | binding signal (ELK4): 1.78 fold enrichment (6-mer frequency, TF over GST control) | binding signal (ETV2): 1.43 fold enrichment (6-mer frequency, TF over GST control) | binding signal (ELF3): 1.43 fold enrichment (6-mer frequency, TF over GST control) | binding signal (CRX): 1.41 fold enrichment (6-mer frequency, TF over GST control) | binding signal (ETV1): 1.43 fold enrichment (6-mer frequency, TF over GST control) | binding signal (ERF): 1.46 fold enrichment (6-mer frequency, TF over GST control) | binding signal (ETV3L): 1.41 fold enrichment (6-mer frequency, TF over GST control) | binding signal (ETS2): 1.49 fold enrichment (6-mer frequency, TF over GST control) | binding signal (SPDEF): 1.4 fold enrichment (6-mer frequency, TF over GST control) | binding signal (ETV7): 1.4 fold enrichment (6-mer frequency, TF over GST control) | binding signal (ELF5): 1.53 fold enrichment (6-mer frequency, TF over GST control) | binding signal (ETV3): 1.49 fold enrichment (6-mer frequency, TF over GST control) | binding signal (ETV6): 1.43 fold enrichment (6-mer frequency, TF over GST control)
